# CYP2C19 inhib – inhibitors of human CYP2C19; CYP2C19 Supersomes, luciferin-H EGE luminescence, 30 min; inhibition, % at 5 µM; 96,000 tested, 21% active;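 active = CYP2C19 inhibition above a set limit at 5 µM in the primary screen, cut at about 50% in these data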;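 also: plate controls were negative control wells for no effect and 2.5 mM tranylcypromine positive control for full effect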
# Target sequence (P33261 whole entry, looked up): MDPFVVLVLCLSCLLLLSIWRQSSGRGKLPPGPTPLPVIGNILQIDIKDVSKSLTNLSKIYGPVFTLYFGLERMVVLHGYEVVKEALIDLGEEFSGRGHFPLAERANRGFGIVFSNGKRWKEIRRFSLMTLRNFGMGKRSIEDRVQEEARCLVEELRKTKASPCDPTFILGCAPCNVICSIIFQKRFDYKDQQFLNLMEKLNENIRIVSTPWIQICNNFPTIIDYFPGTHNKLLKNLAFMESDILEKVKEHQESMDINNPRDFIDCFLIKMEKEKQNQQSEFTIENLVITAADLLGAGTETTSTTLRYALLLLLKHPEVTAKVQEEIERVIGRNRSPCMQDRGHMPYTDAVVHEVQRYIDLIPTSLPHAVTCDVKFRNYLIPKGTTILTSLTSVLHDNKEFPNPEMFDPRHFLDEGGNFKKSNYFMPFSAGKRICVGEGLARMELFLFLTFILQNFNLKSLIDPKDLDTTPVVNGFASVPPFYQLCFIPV
# CYP2C9 act – increases human cytochrome P450 2C9 activity; recombinant CYP2C9, luciferin-H conversion, luminescence; stronger effect = higher value; factor 1 = untreated enzyme, 0 = blocked; activation factor at 5 µM; AID 1024; 96,000 tested, 1.4% active; P11712;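 active = activation factor of 2 or more for CYP2C9 at a 5 µM dose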;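 also: 0 = sulfaphenazole-blocked wells and 1 = vehicle-only wells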
# PostGolgi yeast – growth inhibition of a yeast mutant, post-Golgi transport screen. post-Golgi transport phenotypic cell assay. inhibition, % at 10 µM. 98,000 tested, 0.9% active. AID 739;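 also: yeast cells grown in 1536-well plates; yeast grown about 18 h at 30C before absorbance read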
# PostGolgi ctrl – inhibits growth of the yeast control strain | efflux-deficient yeast background strain, growth absorbance A615, 16 h | 98,000 tested, 5% active | inhibition, % at 10 µM | AID 738
# CYP2C9 inhib – blocks human cytochrome P450 2C9. P11712. CYP2C9 Supersomes, luciferin-H conversion, luminescence. inhibition, % at 5 µM. 96,000 tested, 20% active;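 active = blocking of liver enzyme CYP2C9 beyond about 50% at 5 µM, limit read from the data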
# CYP2C19 act – increases human CYP2C19 enzyme activity | recombinant CYP2C19, luciferin-H EGE luminescence; stronger effect = higher value; 0 = fully inhibited enzyme, 1 = untreated enzyme | 96,000 tested, under 10 active | activation factor at 5 µM | AID 1025;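 active = activation factor of at least 2 at 5 µM in the primary screen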;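 also: 0 = wells with 2.5 mM tranylcypromine and 1 = vehicle-only wells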
# Numbers without * were called inactive; . = no result given. Only some compounds are listed: those with a hit (about 32% of all), similar ones and a draw of the others. Rule as the data show it, unless noted: active = inhibition above about 30%; inactive = the rest.
SMILES,CYP2C19 inhib,CYP2C9 act,PostGolgi yeast,PostGolgi ctrl,CYP2C9 inhib,CYP2C19 act
CCC(C)c1ccc2oc(-c3ccc(NC(=O)Cn4cnc5c(=O)n(C)c(=O)n(C)c54)cc3)nc2c1 (centres undefined),12,0.5,-17,76*,48,0.9
COC(=O)c1cc2oc(C)cc2n1CC(=O)Nc1ccc(OC)c(OC)c1OC,59*,0.4,4,1,63*,0.4
CC(C)(C)C1(C)OC(C(=O)NC2CCCCC2)C(C(=O)NC2CCCCC2)O1 (centres undefined),18,0.9,-7,8,12,0.8
COC(=O)c1ccc(CSc2nnnn2C)o1,29,0.9,-1,3,7,0.7
O=C(O)C1C2C=CC(O2)C1C(=O)Nc1ccc(S(=O)(=O)N2CCc3ccccc32)cc1 (centres undefined),13,1.2,2,2,-24,0.9
c1ccc(Cn2c(NCc3ccco3)nc3ccccc32)cc1,83*,0.2,-1,-2,81*,0.2
CCCNc1cc(C)oc(=O)c1C(=O)CCC,25,2*,-5,10,-100,0.8
Cc1onc(-c2c(F)cccc2Cl)c1C(=O)N1C=CC(C(F)(F)Cl)=NCC1,58*,0.7,-1,3,29,0.4
Cc1cc(=O)[nH]c(SCc2cccc(Br)c2)n1,33,0.3,-7,0,74*,0.7
CCCNS(=O)(=O)c1ccc(CCC(=O)NCc2ccc3c(c2)OCO3)cc1,80*,0.3,-14,7,74*,0.2
Cc1cc(C)nc(NC(=O)CSc2nnnn2-c2ccccc2)n1,52*,1.5,5,8,-45,0.5
CN1CCN(CC#CC2(O)CCCCC2)CC1,-6,1.1,-2,3,-10,1.1
Cc1cccc(N2CC(C(=O)OCC(=O)c3ccc(OC(=O)c4cccs4)cc3)CC2=O)c1C (centres undefined),71*,0.2,-7,11,76*,0.3
CCN(CC)C(=O)Cn1ncc2c1-c1ccccc1OC2,5,0.9,2,2,10,0.9
COc1ccc(C2=CC(c3ccc(Cl)cc3)n3cnnc3N2)cc1OC (centres undefined),25,0.6,12,3,40,0.7
CN(C)C(CN1C(=O)C2CC=CCC2C1=O)c1cn(C)c2ccccc12 (centres undefined),29,0.9,-3,7,8,0.7
CCOC(=O)C1CCCN(c2c(N3CCc4ccccc4C3)c(=O)c2=O)C1 (centres undefined),35,0.5,2,13,50,0.7
Cc1ccc(CNC(=O)c2ccc(CNc3c(N4CCCC4)c(=O)c3=O)cc2)cc1,80*,0.5,-10,11,51*,0.2
Cc1nn2c3ccccc3nc2c2ccccc12,3,0.9,0,16,5,1
O=C(COC(=O)c1ccc(S(=O)(=O)NCc2ccco2)cc1)Nc1ccc(OC(F)F)cc1,29,0.4,3,5,61*,0.7
Fc1ccccc1Nc1nc2ccccc2n2nnnc12,12,0.9,3,51*,5,0.9
Cc1cccc(-n2ncc3c(NCc4cccs4)ncnc32)c1,11,0.5,6,42*,51*,0.9
COc1ccc(-c2nn(-c3ccccc3)cc2C(=O)NCCCn2ccnc2)cc1,96*,0,7,3,98*,0
O=C(Cc1cccs1)Nc1ccc(NC(=O)c2ccco2)cc1,13,0.3,14,1,72*,0.9
O=C(Nc1ccc2nc(SCc3ccc(Cl)cc3)sc2c1)c1ccccc1C(=O)N1CCOCC1,20,1.1,-5,33*,-9,0.8
SMILES,CYP2C19 inhib,CYP2C9 act,PostGolgi yeast,PostGolgi ctrl,CYP2C9 inhib,CYP2C19 act
COc1ccc(-c2nn(-c3ccccc3)cc2/C=N/NS(=O)(=O)c2ccccc2)cc1,8,0.4,13,11,63*,0.9
CN1C(=O)c2ccccc2Sc2ccc(NC(=O)N3CCCC3)cc21,10,0.7,19,17,27,0.9
Cn1cc([N+](=O)[O-])c(C(=O)Nc2cc(Oc3cccnc3)cc([N+](=O)[O-])c2)n1,72*,0.2,3,21,78*,0.3
O=C(CN(c1ccc(F)cc1)S(=O)(=O)c1ccc2c(c1)OCCO2)Nc1ccccc1,29,0.4,33*,7,65*,0.7
CNC(=O)C1C(=S)NC(N)=C(C#N)C1c1ccccc1 (centres undefined),-8,0.9,-4,7,14,1.1
O=C(NC1CCCCCCC1)c1ccc(S(=O)(=O)N2CCCC2)cc1,1,0.7,8,21,29,1
CN=Cc1cc(-c2ccccc2)sc1O,24,1.3,-1,-1,-28,0.8
Cc1onc(-c2c(F)cccc2Cl)c1C(=O)NC1=NCCS1,54*,0.3,-3,2,67*,0.5
COc1ccccc1OCC(=O)NCc1ccco1,17,1,3,0,0,0.8
COc1ccc(C2C(C(C)=O)=C(C)N=c3s/c(=C\c4cc(C)n(C)c4C)c(=O)n32)c(OC)c1 (centres undefined),32,0.6,2,14,42,0.7
CCOc1cc(N2CCOCC2)c(OCC)cc1NC(=O)c1nc2nc(C)cc(C)n2n1,11,0.6,.,.,36,0.9
C=CCn1c(-c2cc(OC)cc(OC)c2)n[nH]c1=S,33,0.8,0,12,16,0.7
C(=N\n1cnnc1)/c1ccccc1OCCOc1ccccc1,78*,0.7,-2,11,29,0.2
CN1CCN(C(=S)Nc2ccccc2Cl)CC1,3,0.9,2,2,9,1
COc1ccc(NS(=O)(=O)c2cccc(-c3nnc4n3CCCCC4)c2)cc1,44,0.2,1,3,82*,0.6
CCc1ccccc1NC1=NCC(=O)N1C1CCCCC1,56*,0.5,-1,9,53*,0.4
O=C1NC(NS(=O)(=O)c2ccccc2)(C(F)(F)F)C(=O)N1Cc1cccnc1 (centres undefined),3,0.3,1,2,67*,1
COc1cc(C2c3c(oc4ccccc4c3=O)C(=O)N2Cc2ccco2)ccc1O (centres undefined),37,0.6,-2,7,42,0.6
CCOC(=O)c1c(NC(=O)c2nn(CC)cc2Br)sc(C)c1C,20,0.2,2,17,76*,0.8
O=C(Nc1ccc(F)c(F)c1)NC1CCCCC1,14,0.5,10,9,46,0.9
Cc1ccc(C(=O)Nc2onc(C)c2C#N)cc1,37,0.4,-1,3,58*,0.6
COc1cccc(C(C(=O)NC(C)(C)C)N(C(=O)CCC(=O)Nc2cc(C)on2)C2CC2)c1OC (centres undefined),-5,1,-1,-5,1,1
COc1cc(OC)c(C2C(C#N)=C(N)OC3=C2C(=O)CC(C)(C)C3)cc1OC (centres undefined),21,0.8,-2,1,25,0.8
Cc1ccc2c(c1)NC(=O)C(N1CCOCC1)(C(F)(F)F)O2 (centres undefined),55*,0.7,-20,1,34,0.4
